Records with an inconclusive call do not appear. Activity calls are given as the source filed them. Calls follow the shape of the dose curve; as a rule, active = well fitted inhibition curve with a large enough effect; inconclusive = small, poorly fitted or top-dose-only effect; inactive = no such curve, though single readings can be large or run the other way.
% is scaled to controls: 0 for no effect and ±100 for the full control effect; potency is read from the fitted curve at half-maximal effect.

This experiment relates to Zika virus NS2B-NS3 protease (unlinked complex). Briefly: Primary screen GU Rhodamine qHTS for Zika virus inhibitors: Unlinked NS2B-NS3 protease assay (AID 1347159). Also: nearly all actives have a fitted effect of over 60% in size. Particulars: Recombinant ZIKV NS2B-NS3 protease, Rhodamine110 substrate fluorescence; series mostly up to 107 µM; activity change, negative = inhibition: at the top concentration. The procedure, abridged:
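Noncovalent NS2B hydrophilic domain–NS3 protease domain complex (25 nM) preincubated 15 min at room temperature with compounds (up to 114 microM) in 10 mM Tris-HCl pH 8.0, 0.01% Tween 20; 1.5 microM Rhodamine110 substrate added, fluorescence change over 15 min fitted to Hill equation.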
A general note: In qHTS, concentration-response curves come from the screen itself.
`COc1c2c(cc3c1-c1c(cc4c(c1OC)OCO4)CC(C)C(C)C3)OCO2` (stereo not given): the “activity change, negative = inhibition” value was -15.6% (inactive).

Take `COc1c2c(c(CO)c3c1C(=O)OC3)OC1(C)CCC3(O)C(C)(C)OC(=O)CCC3(C)C1C2` (stereo not given): the “activity change, negative = inhibition” value was 13.4% [at 57.1 µM] (inactive).

As to `CC[C@H]1OC(=O)[C@](C)(F)C(=O)[C@H](C)[C@@H](O[C@@H]2O[C@H](C)C[C@H](N(C)C)[C@H]2O)[C@](C)(OC)C[C@@H](C)C(=O)[C@@H](C)[C@H]2N(CCCCn3cc(-c4cccc(N)c4)nn3)C(=O)O[C@]12C`, the “activity change, negative = inhibition” value is 0% (inactive).

Consider `Cc1ccc(C)c(OCCn2cc(C(=O)O)c3ccccc32)c1`, for which the Potency is 39.8 µM (active).

In the case of `Cc1cc(O)c(-c2ccc([C@@H](C)CN(C)C)cc2)c2c1[nH]c(=O)c1sccc12`, the “activity change, negative = inhibition” value is -6.49% (inactive).

As for `C[C@@H]1CN(Cc2ncccn2)C[C@H]1c1nc2c(cnn2C2CCOCC2)c(=O)[nH]1`, the “activity change, negative = inhibition” value was 42% (inactive).

Consider `COC(=O)[C@H](O)[C@H]1C(C)(C)[C@H](OC(=O)C(C)C)[C@@]2(O)C(=O)[C@]1(C)C1CC[C@]3(C)C(CC(=O)O[C@H]3c3ccoc3)[C@]13O[C@@H]32` (stereo not given in full), for which the “activity change, negative = inhibition” value is 25.4% [at 32.5 µM] (inactive).

With `O=C(O)[C@@H]1C[C@H]2C[C@@H](CCc3nn[nH]n3)CC[C@H]2CN1`, the “activity change, negative = inhibition” value was 13.4% (inactive).

As for `C/C(=C\CCC1(C)C2CCC(C2)C1(C)O)C(=O)O` (stereo not given), the Potency is 22.4 µM (active).

On to `CN[C@H](CC(C)C)C(=O)N[C@H]1C(=O)N[C@@H](CC(N)=O)C(=O)N[C@H]2C(=O)N[C@H]3C(=O)N[C@H](C(=O)N[C@H](C(=O)O)c4cc(O)cc(O)c4-c4cc3ccc4O)[C@H](O[C@H]3C[C@](C)(N)[C@@H](O)[C@H](C)O3)c3ccc(c(Cl)c3)Oc3cc2cc(c3O[C@@H]2O[C@H](CO)[C@@H](O)[C@H](O)[C@H]2O[C@H]2C[C@](C)(NCc3ccc(-c4ccc(Cl)cc4)cc3)[C@@H](O)[C@H](C)O2)Oc2ccc(cc2Cl)[C@H]1O`, for which the “activity change, negative = inhibition” value was 0% [at 32.5 µM] (inactive).

Values taken from PubChem BioAssay (NCATS).
